# In PubChem BioAssay AID2284154 (EPA ToxCast):
# Calls of active or inactive are those of the source. Rule for the calls: active = hit-call score of the fitted dose curve at least 0.9, where 1 is the maximum; inactive = score below 0.9.
# Target: Muscarinic acetylcholine receptor M3 (Homo sapiens) (UniProt P20309)
# Assay: ERF_FR_GPCR_hCHRM3: Eurofins (ERF) G Protein-Coupled Receptor (GPCR) Radioligand Binding LeadHunter Assay for human Muscarinic Acetylcholine Receptor M3 Antagonism, conducted at France lab site
# Description: ERF_FR_GPCR_hCHRM3 is a biochemical, single-readout assay that uses extracted gene-proteins in a cell-free assay. Measurements were taken 1 hour after chemical dosing in a 96-well plate. See M3 Human Acetylcholine (Muscarinic) GPCR Binding (Antagonist Radioligand) Assay, Cerep.ERF_FR_GPCR_hCHRM3 is an assay component calculated from the ERF_FR_GPCR_hCHRM3 assay. It is designed to measure radioligand binding using a type of binding reporter as detected by scintillation counting with radiometry technology.Data from the assay component ERF_FR_GPCR_hCHRM3 was analyzed at the assay endpoint, ERF_FR_GPCR_hCHRM3, in the positive analysis fitting direction relative to DMSO as the negative control and baseline of activity. Using a type of binding reporter, loss-of-signal activity can be used to understand changes in binding as they relate to gene CHRM3. To generalize the intended target to other relatable targets, this assay endpoint is annotated to the gpcr intended target family, where the subfamily is acetylcholine (Muscarinic).
# Human cells are incubated for 60 minutes at room temprature with [3H]4-DAMP ligand (0.2 nM) and 4-Damp methiodide as control inhibitor.Test Sample Requirements: Minimum for 1) Screen: 60 ul of 10 mM stock -OR- 1 mg (pre-weighed) for 10 uM final testing. 2) Dose Response: 90 ul of 10 mM stock -OR- 1 mg (pre-weighed) for a top concentration at 10 uM.
# Chain of Muscarinic acetylcholine receptor M3 (Homo sapiens) (P20309 whole entry, looked up): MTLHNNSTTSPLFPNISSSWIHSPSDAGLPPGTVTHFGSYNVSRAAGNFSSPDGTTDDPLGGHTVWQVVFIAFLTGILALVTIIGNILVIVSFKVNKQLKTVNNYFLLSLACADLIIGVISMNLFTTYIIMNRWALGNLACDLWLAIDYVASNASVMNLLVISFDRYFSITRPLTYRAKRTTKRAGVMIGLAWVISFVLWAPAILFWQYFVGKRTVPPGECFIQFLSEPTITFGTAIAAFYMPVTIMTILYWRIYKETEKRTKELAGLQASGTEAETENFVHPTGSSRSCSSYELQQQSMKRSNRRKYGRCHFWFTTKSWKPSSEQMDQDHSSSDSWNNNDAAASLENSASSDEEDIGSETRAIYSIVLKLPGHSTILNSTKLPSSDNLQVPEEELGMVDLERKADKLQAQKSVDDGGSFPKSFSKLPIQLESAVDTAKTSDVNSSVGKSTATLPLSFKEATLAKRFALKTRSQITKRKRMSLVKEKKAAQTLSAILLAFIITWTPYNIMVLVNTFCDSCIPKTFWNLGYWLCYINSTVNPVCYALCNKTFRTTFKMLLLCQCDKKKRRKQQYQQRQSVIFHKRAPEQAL
row,SMILES,AC50
1,O=C(/C=C/c1ccc(O)cc1)CC(=O)/C=C/c1ccc(O)cc1,2.71 µM (active)
